Assay [1] can be described thus: optical density shifts of acrAB sulA E. coli – strain DRC41, OD650, 48 h, E. coli filamentation inducer project, primary screen (AID 1152).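 Note: E. coli MC1000 strain DRC41 lacking acrAB efflux pump and sulA.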 The note with it: higher = more signal, called active from +8 up or from −8 down.
The nature of assay [2]: probe aLefty1 binding on compound microarray – biochemical, small-molecule microarray, 635/667 nm fluorescence, primary screen (AID 1153).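 Note: score merges spot fluorescence with signal-to-noise ratio from the scanned slide images.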 The note with it: higher = more signal.
The nature of assay [3]: plasmodial surface anion channel blockers, osmotic lysis – cell-based, P. falciparum Indochina, OD700, 1 h, primary screen (AID 1154). The note with it: P. falciparum Indochina infected RBC osmotic lysis, higher = more signal, called active from +8 up or from −8 down.
A short description of assay [4]: plasmodial surface anion channel blockers, osmotic lysis – cell-based, P. falciparum Indochina, OD700, 2 h, primary screen (AID 1155).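 Note: lysis reports solute entry through the parasite surface anion channel PSAC.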 The note with it: P. falciparum Indochina infected erythrocytes, higher = more signal, called active from +8 up or from −8 down.
The nature of assay [5]: changes in parasitized red cell lysis, either direction – P. falciparum Indochina, OD700, 3 h, PSAC antagonist project, primary screen (AID 1156). The note with it: P. falciparum-infected erythrocytes, osmotic lysis, higher = more signal, called active from +8 up or from −8 down.
The nature of assay [6]: plasmodial surface anion channel blockers, osmotic lysis – cell-based, P. falciparum Indochina, OD700, 18 h, primary screen (AID 1157). The note with it: P. falciparum Indochina infected erythrocytes, osmotic lysis OD700, 18 h; higher = more signal, called active from +8 up or from −8 down.
A short description of assay [7]: S6 kinase pathway phospho-S6 level changes – cell-based, A549, cytoblot, luminescence, serum-stimulated, primary screen (AID 1158).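 Note: serum-stimulated A549 lung adenocarcinoma cells; signal is phosphorylated S6 detected by cytoblot immunostaining with HRP secondary.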 The note with it: 5 h, higher = more signal.
The target in assay [8] is NADPH oxidase 2 (Homo sapiens) (UniProt P04839). Briefly: compounds shifting NOX2 Amplex Red fluorescence – cell-based, HEK293-NOX2, PMA-stimulated, NOX inhibitor project, primary screen (AID 1159). Note: test concentration not given here. The note with it: 45 min, higher = more signal, called active from +8 up or from −8 down.
NADPH oxidase 2 (Homo sapiens), sequence (P04839 whole entry, looked up): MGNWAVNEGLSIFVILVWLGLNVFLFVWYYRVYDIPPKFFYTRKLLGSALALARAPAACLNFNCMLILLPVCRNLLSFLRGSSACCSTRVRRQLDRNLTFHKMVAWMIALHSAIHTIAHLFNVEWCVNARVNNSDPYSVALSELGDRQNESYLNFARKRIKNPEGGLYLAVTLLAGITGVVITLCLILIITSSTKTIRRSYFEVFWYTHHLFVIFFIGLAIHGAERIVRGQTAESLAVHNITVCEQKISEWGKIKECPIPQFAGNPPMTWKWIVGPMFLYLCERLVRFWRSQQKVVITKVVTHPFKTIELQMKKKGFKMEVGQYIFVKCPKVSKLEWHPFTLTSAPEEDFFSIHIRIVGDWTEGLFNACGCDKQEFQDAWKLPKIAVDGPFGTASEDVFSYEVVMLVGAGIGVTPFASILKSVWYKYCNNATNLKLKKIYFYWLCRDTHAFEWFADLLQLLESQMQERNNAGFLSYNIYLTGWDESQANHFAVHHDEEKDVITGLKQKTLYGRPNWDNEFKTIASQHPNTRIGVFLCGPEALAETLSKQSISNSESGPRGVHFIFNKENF
Assay [9] concerns the target NADPH oxidase 4 (Homo sapiens) (UniProt Q9NPH5). Briefly: compounds shifting NOX4 Amplex Red fluorescence – cell-based, HEK293-NOX4, tetracycline-induced, NOX inhibitor project, primary screen (AID 1160). The note with it: HEK293-NOX4, Amplex Red H2O2 fluorescence, 45 min; higher = more signal, called active from +8 up or from −8 down.
Assay [10] concerns the target NADPH oxidase 5 (Homo sapiens) (UniProt Q96PH1). Briefly: compounds shifting NOX5 Amplex Red fluorescence – cell-based, HEK293-NOX5, NOX inhibitor project, primary screen (AID 1161). The note with it: HEK293-NOX5, ionomycin, 45 min, higher = more signal.
Assay [11] is described as follows: compound effects on lung adenocarcinoma cell viability – A549, calcein-AM fluorescence, 48 h, basal, profiling panel (AID 1162). Note: test concentration not given here. The note with it: higher = more signal.
Assay [12] can be described thus: compound effects on differentiated 3T3-L1 adipocyte viability – cell-based, 3T3-L1 adipocytes, calcein-AM fluorescence, 48 h, basal, profiling panel (AID 1163). Note: test concentration not given here. The note with it: 3T3-L1 adipocytes viability, higher = more signal.
Assay [13] in a line: compound effects on hepatocellular carcinoma cell viability – HepG2, calcein-AM fluorescence, 48 h, basal, profiling panel (AID 1164). Note: test concentration not given here. The note with it: higher = more signal.
The nature of assay [14]: compound effects on multiple myeloma cell viability – MM1S, calcein-AM fluorescence, 48 h, basal, profiling panel (AID 1165).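 Note: viability of MM1S multiple myeloma cells under basal unstimulated conditions; test concentration not given here.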 The note with it: higher = more signal.
The nature of assay [15]: calcein-AM signal in unstimulated myeloma cells – cell-based, calcein-AM fluorescence, 48 h, PK04 Diversity Set, profiling panel (AID 1166).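 Note: cells grown under basal conditions without added stimulus; test concentration not given here.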 The note with it: RPMI8226 myeloma viability, higher = more signal.
Assay [16] is described as follows: JC-1 mitochondrial signal, unstimulated HepG2 cells – cell-based, JC-1 fluorescence, 24 h, 100 nL compound, profiling panel (AID 1167). Note: test concentration not given here. The note with it: HepG2 mitochondrial potential, higher = more signal.
Assay [17] in a line: JC-1 mitochondrial signal, unstimulated adipocytes – cell-based, JC-1 fluorescence, 3T3-L1 adipocytes, 24 h, 100 nL compound, profiling panel (AID 1168). Note: test concentration not given here. The note with it: JC-1 mitochondrial fluorescence, higher = more signal, called active from +8 up or from −8 down.
Assay [18] is described as follows: JC-1 mitochondrial signal, unstimulated myeloma cells – cell-based, JC-1 fluorescence, RPMI8226, 24 h, 100 nL compound, profiling panel (AID 1169). Note: test concentration not given here. The note with it: JC-1 mitochondrial potential fluorescence, higher = more signal.
Assay [19] is described as follows: JC-1 mitochondrial signal, unstimulated MM1S myeloma – cell-based, JC-1 fluorescence, 24 h, 100 nL compound, profiling panel (AID 1170). Note: test concentration not given here. The note with it: MM1S mitochondrial potential, higher = more signal.
Assay [20] in a line: resazurin metabolic signal in A549 cells – cell-based, resazurin fluorescence, 24 h, PK04 Diversity Set, profiling panel (AID 1171). Note: test concentration not given here. The note with it: A549 viability, higher = more signal, called active from +8 up or from −8 down.

Molecules are shown by their SMILES. Calls of active or inactive are those of the source.

NADPH oxidase 5 (Homo sapiens), sequence (Q96PH1 whole entry, looked up): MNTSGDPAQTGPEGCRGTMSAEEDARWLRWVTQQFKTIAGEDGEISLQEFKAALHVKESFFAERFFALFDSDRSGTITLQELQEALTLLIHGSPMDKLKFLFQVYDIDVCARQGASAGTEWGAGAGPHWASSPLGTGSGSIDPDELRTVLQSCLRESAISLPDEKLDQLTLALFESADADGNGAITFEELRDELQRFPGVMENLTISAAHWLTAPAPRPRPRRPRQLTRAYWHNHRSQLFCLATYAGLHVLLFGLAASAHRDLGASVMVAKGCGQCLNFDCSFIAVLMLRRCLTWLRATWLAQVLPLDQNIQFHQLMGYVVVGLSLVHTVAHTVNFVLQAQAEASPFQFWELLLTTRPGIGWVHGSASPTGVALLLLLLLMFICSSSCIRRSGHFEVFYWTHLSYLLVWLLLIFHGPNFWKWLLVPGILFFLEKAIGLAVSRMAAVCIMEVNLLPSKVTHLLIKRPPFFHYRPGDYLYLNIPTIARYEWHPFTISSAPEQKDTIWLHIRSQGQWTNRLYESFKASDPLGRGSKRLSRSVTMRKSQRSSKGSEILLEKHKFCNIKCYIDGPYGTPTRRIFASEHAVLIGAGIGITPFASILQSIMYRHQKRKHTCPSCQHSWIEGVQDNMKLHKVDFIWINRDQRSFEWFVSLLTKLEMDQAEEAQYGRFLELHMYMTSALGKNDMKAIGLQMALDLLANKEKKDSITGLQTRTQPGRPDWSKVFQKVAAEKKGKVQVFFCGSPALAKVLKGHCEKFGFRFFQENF
NADPH oxidase 4 (Homo sapiens), sequence (Q9NPH5 whole entry, looked up): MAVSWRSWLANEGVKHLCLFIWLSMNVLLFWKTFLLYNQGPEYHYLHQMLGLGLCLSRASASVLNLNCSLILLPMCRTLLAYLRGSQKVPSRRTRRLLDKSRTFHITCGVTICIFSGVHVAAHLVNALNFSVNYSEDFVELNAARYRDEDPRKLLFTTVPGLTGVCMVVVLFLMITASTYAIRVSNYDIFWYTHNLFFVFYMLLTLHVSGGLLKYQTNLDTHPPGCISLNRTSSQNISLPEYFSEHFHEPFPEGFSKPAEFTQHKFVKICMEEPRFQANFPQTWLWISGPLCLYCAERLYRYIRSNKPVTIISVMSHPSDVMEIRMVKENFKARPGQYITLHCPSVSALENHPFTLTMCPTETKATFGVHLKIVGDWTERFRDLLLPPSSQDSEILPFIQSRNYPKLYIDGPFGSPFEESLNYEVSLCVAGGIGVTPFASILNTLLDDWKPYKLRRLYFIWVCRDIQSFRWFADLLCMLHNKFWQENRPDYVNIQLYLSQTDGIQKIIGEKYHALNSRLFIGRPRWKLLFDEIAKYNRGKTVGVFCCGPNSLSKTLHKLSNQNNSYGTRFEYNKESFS

For the molecule `CC(=O)NCCCC[C@@H]1NC(=O)[C@H]2C[C@@H](C(=O)NCCCCCCNC(=O)CS)[C@@H](c3ccc(O)cc3)N2C1=O`, the z-score in assay [1] was 0.0783 (inactive); in [3] it was 4.2 (inactive); in [4] it was 0.507 (inactive); in assay [5] it was 3.45 (inactive); in [6] it was 0.301 (inactive); in [7] it was -0.371. Also, the z-score in assay [8] was 0.294 (inactive); in assay [9], -0.187 (inactive); in [10] it was 0.673; in [11], -0.224; in assay [12], 0.726; in [13], -1.28. Moreover, the z-score in assay [14] was -0.197; in assay [15], 0.0535; in [16] it was -1.33; in [17], 0.184 (inactive); in [18] it was -0.0883; in [19] it was -0.213. Besides, the z-score in assay [20] was -0.689 (inactive). This molecule also gave a composite z-score in assay [2] of 0.132.

With `C=C[C@H](CO)NS(=O)(=O)c1ccc(Br)cc1`, the z-score in assay [1] is 1.25 (inactive); in assay [3], -0.261 (inactive); in assay [4], -0.102 (inactive); in assay [5], -0.154 (inactive); in assay [6], 0.325 (inactive); in assay [7], 0.0242. In addition, the z-score was 2.3 (inactive) in assay [8]; 0.447 (inactive) in [9]; 0.264 in assay [10]; 1.52 in [11]; 0.131 in assay [12]; 1.34 in assay [13]. Moreover, the z-score was -0.328 in assay [14]; -0.451 in assay [15]; 0.63 in assay [16]; 0.489 (inactive) in assay [17]; 0.3 in assay [18]; 0.525 in assay [19]. For the same molecule, the z-score in assay [20] is 0.204 (inactive). This molecule displayed a composite z-score in assay [2] of -0.24.

As for `CCOC(=O)C[C@H]1[C@H](OC(=O)c2ccc(C(=O)c3ccccc3)cc2)[C@@H](NC(=O)c2ccccc2)c2cc(OCCCO)ccc2N1C(=O)Cc1ccc(OC)cc1`, the z-score in [1] is -0.126 (inactive); in assay [3], 3.37 (inactive); in [4] it was 0.656 (inactive); in assay [5], -0.391 (inactive); in [6] it was 0.259 (inactive); in assay [7], -0.0114. Moreover, the z-score in [8] was 0.924 (inactive); in assay [9] it was 0.983 (inactive); in assay [10] it was 1.45; in assay [11] it was 1.21; in assay [12], -0.0981; in assay [13] it was 0.316. Also, the z-score in assay [14] is -0.797; in assay [15] it was 0.0179; in assay [16], 1.95; in [17], 0.591 (inactive); in assay [18] it was -0.696; in assay [19] it was -0.231. Besides, the z-score in assay [20] is 0.261 (inactive). In assay [2], this molecule yielded a composite z-score of -0.185.

Consider `COCCOC(=O)N1C(=O)[C@@]2(c3cc(C#Cc4ccc(OC)cc4)ccc31)[C@H](c1ccccc1OCCO)N1[C@H](c3ccccc3)[C@H](c3ccccc3)OC(=O)[C@H]1[C@@H]2C(=O)NC[C@H](O)c1ccccc1`, for which the z-score in assay [1] is 0.216 (inactive); in assay [3], 2.92 (inactive); in assay [4] it was 2.16 (inactive); in assay [5] it was -0.76 (inactive); in [6] it was 0.804 (inactive); in assay [7], -0.325. Also, the z-score in assay [8] is 1.16 (inactive); in assay [9] it was 1.16 (inactive); in assay [10] it was 0.967; in assay [11], -0.796; in [12], 1.02; in assay [13], -0.206. For the same molecule, the z-score in [14] was -0.889; in assay [15], -2.23; in assay [16] it was 0.117; in assay [17], 3.21 (inactive); in assay [18], -0.485; in assay [19], -1.26. Moreover, the z-score in [20] was -0.762 (inactive). The molecule further had a composite z-score in [2] of 0.396.

As for `CCOC(=O)C[C@H]1[C@H](OC(=O)c2cc3ccccc3oc2=O)[C@@H](NC(=O)c2ccccc2)c2cc(OCCCO)ccc2N1C(=O)c1ccc2ccccc2n1`, the z-score in [1] was 0.0582 (inactive); in assay [3], 10.4 (active); in assay [4], 1.33 (inactive); in assay [5], 1.17 (inactive); in [6], 0.599 (inactive); in assay [7], -0.253. Moreover, the z-score in assay [8] is 0.543 (inactive); in assay [9], 0.43 (inactive); in [10], 1.44; in assay [11], 0.282; in assay [12], 0.785; in assay [13] it was -0.112. Moreover, the z-score in [14] is -0.0357; in assay [15], -1.08; in assay [16] it was -0.314; in [17] it was 0.122 (inactive); in assay [18], -0.311; in assay [19], -0.0496. Further, the z-score in assay [20] was -0.886 (inactive). Further, the composite z-score in [2] was -0.0969.
